Assays:
Settings in all cases: concentration: 1 μM, replicates: in singlicate; n = 1
[1] = system: CSNK2A2
[2] = system: T1, CTK
T1 construct: gene MATK

[3] = system: DAPK1
[4] = system: DAPK2
[5] = system: DAPK3
[6] = system: T2, DCAMKL1
T2 construct: gene DCLK1

[7] = system: T3, DCAMKL2
T3 construct: gene DCLK2

[8] = system: T4, DCAMKL3
T4 construct: gene DCLK3

[9] = system: DDR1
[10] = system: DDR2
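Note: KINOMEscan kinase panel screen.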

Compound	%Inh [1]	%Inh [2]	%Inh [3]	%Inh [4]	%Inh [5]	%Inh [6]	%Inh [7]	%Inh [8]	%Inh [9]	%Inh [10]
O=C(Nc1n[nH]c2nc(-c3ccccc3)c(Br)cc12)C1CC1 [SB-708998]	4%	0%	0%	0%	0%	0%	0%	0%	23%	9%
COc1cc2ncn(-c3cc(OCCCc4ccccc4)c(C(N)=O)s3)c2cc1OC [GSK205189]	3%	0%	0%	26%	0%	0%	17%	1%	2%	3%
O=C(Nc1n[nH]c2nc(-c3ccccc3)c(Cl)cc12)C1CC1 [SB-734909]	34%	27%	9%	0%	0%	16%	18%	8%	17%	18%
COc1ccc(-c2cc3c(C)nc(N)nc3n([C@H]3CC[C@H](O)CC3)c2=O)cn1	0%	0%	0%	0%	1%	0%	0%	0%	0%	0%

— publication PMC5540273 (PLoS ONE, 2017)
